Source: PubChem (National Center for Advancing Translational Sciences (NCATS))
PINK1 modulator – modulators of PINK1 expression; PINK1 immunofluorescence, high-content cytometry, 24 h; Potency, µM (doses to about 76.6 µM), usual class: activators; actives 0.2% (n = 410,000); AID 624263; active = well fitted activation curve with a large enough effect; inconclusive = small, poorly fitted or top-dose-only effect; cell line not stated here; note: nearly all actives have a fitted effect of over 65% in size
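Cells are seeded, rested 12 hours, then given compound at five concentrations or DMSO for 24 hours. After fixation, blocking and antibody staining, PINK1 amount and mitochondrial localization are scored; CCCP serves as control.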
SW480 rereplic – inducers of DNA re-replication in SW480 colon cancer cells | SW480 DNA re-replication, Hoechst DNA content imaging, 48 h | actives 1.8% (n = 340,000) | AID 624297 | Potency, µM (titrated, usually from 46.1 µM), most hits filed as activators; note: nearly all actives have a fitted effect of over 55% in size
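First, 250 cells per well were seeded. Next, compound or vehicle (23 nL) was pinned in, plates sat 48 hr at 37 C. Finally Hoechst was added for 40 min before fluorescence scanning.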
KB-3-1 cytotox – kills parental KB-3-1 adenocarcinoma cells | KB-3-1 viability, CellTiter-Glo ATP luminescence, 72 h | Potency, µM (top dose mostly 46.1 µM), hits mostly cytotoxic | actives 1.4% (n = 400,000); note: nearly all actives have a fitted effect of over 60% in size
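KB-3-1 cells, DMEM (no phenol red) + 10% FBS; compound by pin transfer, 72 h, 37 °C. Readout: CellTiter-Glo luminescence after 10 min. Data normalized, curve-fitted.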
KB-V1 MDR tox – kills drug-selected multidrug resistant KB-V1 cells. Potency, µM (series often up to 46.1 µM), usual class: cytotoxic. KB-V1 MDR cells viability, CellTiter-Glo, 72 h. AID 1347076. actives 3.4% (n = 400,000); note: nearly all actives have a fitted effect of over 60% in size
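Cytotoxicity toward P-gp-expressing KB-V1 cells was determined as loss of CellTiter-Glo luminescence after 72 h at 37 degrees C. Compounds were tested in quantitative HTS format across a concentration range, with curves fitted to normalized data.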
MCF10A rereplic – inducers of DNA re-replication in MCF 10A breast cells | MCF 10A DNA re-replication, Hoechst nuclear intensity, 48 h | Potency, µM (top dose mostly 46.1 µM), most hits filed as activators | actives 2.9% (n = 350,000); note: nearly all actives have a fitted effect of over 50% in size
Hits are given with their value; 0 = inactive; ? = inconclusive; - = not tested or not shown; ! = not confirmed by another sample; [ ] = dose if it differs, or a comment. Hits are enriched below; roughly 6.7% of the tested compounds scored in any of these assays. Unless noted, calls come from the whole dose curve; as a rule, active = well fitted curve in the direction sought with a large enough effect; inconclusive = small, poorly fitted or top-dose-only effect, or another doubt; inactive = no such curve, though single readings can be large; an effect the other way counts as inactive or inconclusive.

SMILES | PINK1 modulator | SW480 rereplic | KB-3-1 cytotox | KB-V1 MDR tox | MCF10A rereplic
Cc1cc2c(cc1NS(=O)(=O)c1ccc(F)cc1)n(C)c(=O)c(=O)n2C | 0 | - | 0 | ? | -
O=C(/C=C/c1ccccc1)NC(=O)c1ccccc1O | 0 | 0 | 0 | 0 | 0
Cn1c(CCN2CCOCC2)nc2cc(NC(=O)COc3ccccc3)ccc21 | 0 | 0 | 0 | 0 | 0
COCCCNC(=O)c1cc2c(=O)n3cccc(C)c3nc2n(C(C)C)c1=N | 0 | 2.8µM | 0 | 0 | ?
O=C1Nc2ccccc2/C1=C/C(=O)c1cccs1 | 0 | ? | 0 | 0 | 21µM
O=C(CN1CCc2ccccc2C1)NC1CCCC1 | 0 | 18µM | 0 | 0 | 0
CCN(Cc1ccccc1)Cc1c(O)ccc2c(=O)c(-c3ccc(Cl)cc3)coc12 | 0 | - | - | - | -
Cc1ccc(-n2nc(C)c(C(=O)NCCCN3CCN(c4ccccc4F)CC3)c2-n2cccc2)cc1 | 0 | - | - | - | -
Cc1ccc(Nc2ncnc3nc[nH]c23)cc1 | 0 | - | 0 | 0 | -
Cc1cc(NC(=O)c2ccc3sc([C@@H]4O[C@H](CO)[C@H](O)[C@H](O)[C@H]4O)nc3c2)no1 | 0 | - | 0 | 0 | -
CC1(C)CC(N2CCCCC2)=CC(=[N+]2CCCCC2)C1 | ? | 0 | 5.8µM | 0 | 0
CCOc1ccccc1NC(=O)Cn1c(=O)n(C(C)C)c(=O)c2oc3ccccc3c21 | 0 | - | - | - | -
COC(C(=O)NC1CCCCCCC1)c1ccccc1 (stereo not drawn) | 0 | 0 | 0 | 18µM | 0
CCOC(=O)c1ccc(NC(=O)c2ccc(C)c(S(=O)(=O)N3CCOCC3)c2)cc1 | 0 | 0 | ? | ? | ?
O=c1c2ccccc2[nH]c2ccc(O)cc12 | 0 | 23µM | 0 | 0 | 0
N#Cc1ccsc1NC(=O)C1=COCCO1 | 0 | 0 | 0 | 0 | 0
Fc1cccc(F)c1/C=N/Nc1ccccn1 | 0 | 0 | 0 | 0 | ?
Cc1ccc(-c2c[n+](CC(=O)N3c4ccccc4Sc4ccccc43)c3n2CCC3)cc1 | 0 | 0 | ? | 0 | 0
O=C(Nc1cc(C(F)(F)F)ccc1Cl)C(Sc1nnc(-c2cccs2)o1)c1ccccc1 (stereo not drawn) | 0 | - | 0 | 0 | 0
O=[N+]([O-])c1cccc(NC2=NCCC2)c1 | 0 | 0 | 13µM | 0 | 0
CC1(c2ccccn2)Nc2ccccc2-c2nc3ccccc3n21 (stereo not drawn) | 0 | 0 | 0 | 16.4µM | 0
O=C(CCl)Nc1ccc(Oc2cnc3ccccc3n2)cc1 | 0 | ? | 6.5µM | 15µM | ?
CCC12CCC3c4ccc(O)cc4CCC3C1CC(O)C2O (stereo not drawn) | 0 | ? | 0 | 0 | 18µM
O=C(CCCCCn1c(=O)[nH]c2ccsc2c1=O)NCc1ccccc1 | 0 | - | 0 | 0 | -
CCN(CC)S(=O)(=O)c1ccc2c(c1)c(=O)c(C(=O)NCCCN(C)c1ccccc1)cn2C | 0 | 0 | 0 | 0 | 0
SMILES | PINK1 modulator | SW480 rereplic | KB-3-1 cytotox | KB-V1 MDR tox | MCF10A rereplic
N#Cc1ccc(CN2CCC3(CC2)CCN(C(=O)c2cc(C(F)(F)F)cc(C(F)(F)F)c2)CC3)cc1 | 0 | - | - | - | -
CC(C)(C)C1CCC(OCC(O)CN2CCN(c3ccccn3)CC2)CC1 (stereo not drawn) | 0 | 0 | ? | 16.4µM | ?
COc1ccc(CCNC(=O)/C=C/c2ccc(S(=O)(=O)N3CCOCC3)cc2)cc1 | 0 | 4.11µM | 0 | 0 | 0
CCOc1ccccc1N1CC(O)=C(c2nc3ccccc3s2)C1=N | - | 0 | 9.2µM | ? | 0
CCOC(=O)N1CCC(n2c(SCC(=O)NCc3ccco3)nc3ccsc3c2=O)CC1 | 0 | 0 | ? | 2.06µM | 0
CC(C)c1ccc(NC(=O)C2CCN(C(=O)[C@@H]3Cc4ccccc4CN3)CC2)cc1 | 0 | 18µM | 0 | 0 | ?
CCOC(=O)[C@]12CCCC=C1N(Cc1ccc3c(c1)OCO3)C(=O)[C@H](CC(=O)N1CCC(c3ccccc3)CC1)C2 | 0 | - | ? | 23.1µM | -
O=C(CC1Nc2ccccc2NC1=O)Nc1cc(Cl)cc(Cl)c1 (stereo not drawn) | 8.9µM | 1.8µM | 0 | 0 | ?
Cc1ccc(-c2nnc(Sc3nc4ccccc4o3)c3ccccc23)cc1 | ? | ? | 0 | 0 | 8.2µM
CCN(CC)CCn1c(NS(=O)(=O)c2ccc(C)cc2)nc2ccccc21 | 0 | 0 | 0 | 20.6µM | 0
C=C1C=C(C(F)F)n2ncc(C(=O)NCc3ccccc3)c2N1 | 0 | - | 0 | 0 | -
COc1cccc(CNC(=O)c2c(OC)cc(=O)n3c2CCN(C(=O)c2ccoc2C)CC3)c1 | 0 | - | - | - | -
O=[N+]([O-])c1ccc(N/N=C/c2cccc(O)c2O)cc1 | 0 | ? | ? | 0 | 23µM
CCCn1c(=N)n(CC(=O)c2ccc([N+](=O)[O-])cc2)c2ccccc21 | 0 | 0 | ? | ? | 15µM
Cc1oc2c(c1C(=O)NCc1cccc(Br)c1)C1=NCCN1C=N2 | 0 | - | 0 | 0 | -
COc1cccc(C(C(=O)NCC2CCCO2)N(C(=O)Cn2nnc3ccccc32)c2ccccc2C(C)=O)c1OC (stereo not drawn) | 0 | 0 | 0 | 0 | 0
CCc1ccc(N2C(=O)CSC23C(=O)N(Cc2cccc(OC)c2)c2ccccc23)cc1 (stereo not drawn) | 0 | - | ? | 10µM | -
O=C(CSc1nnc(Cn2nnc(-c3ccccc3)n2)n1-c1ccccc1)Nc1ccc(F)cc1 | - | 0 | 0 | 0 | 0
CCOC(=O)C(CC)n1cnc2c(nnn2-c2ccccc2)c1=O (stereo not drawn) | 0 | 0 | 0 | 0 | 0
COC(=O)c1c(C)[nH]c(C(=O)/C=C/c2ccccc2)c1C | 0 | 0 | 0 | 11.6µM | 0
CN=C(N)NC(=O)Nc1c(C)cccc1C | 0 | 16µM | 0 | 0 | 0
CN(C(=O)CSc1cn(CC(=O)N2CCCCC2)c2ccccc12)c1ccccc1 | 0 | - | - | - | -
CC(CSC(=O)c1ccccc1)C(=O)N1C[C@@H](Sc2ccccc2)C[C@H]1C(=O)O (stereo partly drawn) | - | 0 | - | - | 0
COc1cc(C2c3cc4c(cc3OC(N3CCCCC3)C2C)OCO4)cc(OC)c1O (stereo not drawn) | 0 | ? | ? | ? | ?
CN(CC1CCCN(CCc2ccc(Cl)cc2)C1)C(=O)CC(F)(F)F (stereo not drawn) | 0 | 5.8µM | 0 | 0 | 0
COc1cccc(N2CCN(c3ccc(S(=O)(=O)N4CCN(C)CC4)cc3[N+](=O)[O-])CC2)c1 | 0 | 0 | ? | ? | ?
O=C(COc1ccccc1)Nc1ccc(OCc2cc(=O)n3ccsc3n2)cc1 | 0 | - | 0 | 0 | -
CCC(NC(=S)NCc1ccc(F)cc1)c1ccccc1 (stereo not drawn) | 0 | 0 | 0 | 0 | 0
COc1ccc(-c2cc3ccc(O)cc3oc2=O)cc1OC | 0 | 10.3µM | 0 | 0 | ?
Cc1ccccc1OCC(=O)NNC(=O)C1CC(=O)N(c2ccc3c(c2)OCCO3)C1 (stereo not drawn) | 0 | ? | 0 | 0 | 0
